In ChEMBL document CHEMBL1961873, “Compounds: GSK PKIS; Assays: Nanosyn kinase panel” (2012) one finds inhibition data, which are given here for 34 molecules.

The structures appear in SMILES notation.

The target in the first assay is Cyclin-dependent kinase 2 (Homo sapiens) (UniProt P24941). The note with it: at 0.1 µM.
For `CN(c1ccc(NC(=O)Nc2c(Cl)cccc2Cl)cc1)c1ccnc(Nc2cccc(CS(C)(=O)=O)c2)n1`, the inhibition is -0.54%.
On the same count and under the same terms, to `CCS(=O)(=O)c1ccc(OC)c(Nc2ncc(-c3cccc(-c4ccccc4F)c3)o2)c1` belongs 0.27%; to `CS(=O)(=O)CCNCc1ccc(-c2ccc3ncnc(Nc4ccc(OCc5ccccc5)c(Br)c4)c3c2)o1`, -1.96%; to `N#Cc1ccc(Oc2nccc(-c3c(-c4ccc(F)cc4)ncn3C3CCNCC3)n2)cc1`, 1.81%.
As to `Fc1ccc(-c2ncn(C3CCNCC3)c2-c2ccnc(Oc3ccc4c(c3)OCO4)n2)cc1`, the inhibition amounted to 3.24%.
Still for that read-out and setting: with `COc1cc(N2CCN(C(C)C)CC2)ccc1Nc1nc(Nc2ccc(F)cc2C(=O)NC[C@@H](O)CO)c2cc[nH]c2n1` the figure was 0.16%.
Still for that read-out and setting: to `O=C1NC(=O)C(c2cccc(Cl)c2)=C1Nc1ccc(Cl)c(C(=O)O)c1` belongs 1.73%.
Still for that read-out and setting: to `NC(=O)c1cc(-c2ccncc2)cc(-c2ccccc2)c1N` belongs 4.07%.
On to `CS(=O)(=O)CCNCc1cc(-c2cc3c(Nc4ccc(OCc5cccc(F)c5)c(Cl)c4)ncnc3s2)cs1`, for which the inhibition is 1.9%.
Same read-out and setting: with `Cc1ccc(C(=O)NC2CCC2)cc1-c1ccc(C(=O)NCC2CC2)cc1` the figure was 2.25%.
Still for that read-out and setting: to `NC(=O)c1cc(-c2ccc(F)cc2)cc(-c2ccncc2)c1N` belongs 2.49%; to `O=C(Nc1n[nH]c2cc(-c3ccccc3)ccc12)C1CC1`, 4.57%; to `O=C(Nc1n[nH]c2nc(-c3ccc(O)cc3)c(Br)cc12)C1CC1`, 36.5%.
Same read-out and setting: to `C/C(Nc1ccc(S(N)(=O)=O)cc1)=C1/C(=O)Nc2ccccc21` belongs 8.8%; to `O=C1Nc2ccccc2/C1=C/Nc1ccc(-n2cncn2)cc1`, 6.28%; to `CCc1nccc2c1nc(-c1nonc1N)n2CC`, 1.55%.
Consider `CCN(CC)Cc1ccc(Nc2nccc(-c3cnn4ncccc34)n2)cc1`, for which the inhibition was 40.4%.
The same measure, in the same setting: to `Fc1ccc(-c2ncn(C3CCNCC3)c2-c2ccnc(Oc3ccc(F)c(F)c3)n2)cc1` belongs 3.33%; to `C[C@@H](Oc1cc(-n2cnc3ccc(OCC4CCN(C)CC4)cc32)sc1C(N)=O)c1ccccc1Cl`, 2.66%.
As to `COc1ccc2cc(-c3c(-c4ccncc4)nc(-c4ccc([S+](C)[O-])cc4C)n3C)ccc2c1` (stereo not drawn), the inhibition turned out to be 1.09%.
Regarding `CN1CCN(CCCNc2nc3ccc(Oc4ccc(NC(=O)Nc5cc(C(F)(F)F)ccc5F)cc4)cc3[nH]2)CC1`, the inhibition was -2.32%.
Same read-out and setting: with `Nc1nccc(-c2c(-c3ccc(F)cc3)ncn2C2CCC(O)CC2)n1` (stereo not drawn) the figure was 0.06%; with `c1ccc(Oc2ccc(Nc3ncc(-c4ccccc4)o3)cc2)cc1`, 0.94%.
The same measure, in the same setting: to `COc1ccc(-c2ccc3c(NC(=O)C4CC4)n[nH]c3n2)cc1` belongs 1.4%; to `O=C(Nc1n[nH]c2nc(-c3ccco3)ccc12)C1CC1`, -0.16%.
The same measure, in the same setting: with `CCS(=O)(=O)c1ccc(OC)c(Nc2ncc(-c3ccccc3Cl)o2)c1` the figure was -0.35%.
As to `CN(C)c1ccc2c(c1)/C(=C/Nc1ccc(S(N)(=O)=O)cc1)C(=O)N2`, the inhibition came out at 16.3%.
On the same count and under the same terms, to `CN(C)CCCNc1nccc(-c2c(-c3ccc(F)cc3)nn3cc(C(F)(F)F)ccc23)n1` belongs -2.39%.
Same read-out and setting: with `CCC(=O)Nc1ccc(C)c(-c2ccc(C(=O)NCC3CC3)cc2)c1` the figure was 3.5%.
On the same count and under the same terms, to `NS(=O)(=O)c1ccc(Nc2cc(-c3ccc(O)c(F)c3)n[nH]2)cc1` belongs 59.9%; to `COc1cc2ncn(-c3cc(OCCc4ccccc4)c(C(N)=O)s3)c2cc1OC`, 2.3%; to `Cc1ccc(C(=O)NC(C)C)cc1-c1ccc(C(=O)NCC2CC2)cc1`, -0.92%.
Consider `NCc1ccc(-n2c(-c3nonc3N)nc3cnccc32)cc1`, for which the inhibition worked out at 10.1%.
Same read-out and setting: with `COc1cc(Nc2ncc3c(C)nc(-c4cccc(C(F)(F)F)c4)n3n2)cc(OC)c1OC` the figure was 6%.

For the next assay the target is unchanged. Particulars: at 1 µM.
Consider `CN(c1ccc(NC(=O)Nc2c(Cl)cccc2Cl)cc1)c1ccnc(Nc2cccc(CS(C)(=O)=O)c2)n1`, for which the inhibition worked out at 2.62%.
As to `CCS(=O)(=O)c1ccc(OC)c(Nc2ncc(-c3cccc(-c4ccccc4F)c3)o2)c1`, the inhibition stood at 3.78%.
Same read-out and setting: with `CS(=O)(=O)CCNCc1ccc(-c2ccc3ncnc(Nc4ccc(OCc5ccccc5)c(Br)c4)c3c2)o1` the figure was -0.05%; with `N#Cc1ccc(Oc2nccc(-c3c(-c4ccc(F)cc4)ncn3C3CCNCC3)n2)cc1`, 2.89%; with `Fc1ccc(-c2ncn(C3CCNCC3)c2-c2ccnc(Oc3ccc4c(c3)OCO4)n2)cc1`, 6.04%.
On the same count and under the same terms, to `COc1cc(N2CCN(C(C)C)CC2)ccc1Nc1nc(Nc2ccc(F)cc2C(=O)NC[C@@H](O)CO)c2cc[nH]c2n1` belongs 0.53%; to `O=C1NC(=O)C(c2cccc(Cl)c2)=C1Nc1ccc(Cl)c(C(=O)O)c1`, 1.86%.
Take `NC(=O)c1cc(-c2ccncc2)cc(-c2ccccc2)c1N`: the inhibition came to 3.97%.
The same measure, in the same setting: with `CS(=O)(=O)CCNCc1cc(-c2cc3c(Nc4ccc(OCc5cccc(F)c5)c(Cl)c4)ncnc3s2)cs1` the figure was 4.94%; with `Cc1ccc(C(=O)NC2CCC2)cc1-c1ccc(C(=O)NCC2CC2)cc1`, 3.3%.
With `NC(=O)c1cc(-c2ccc(F)cc2)cc(-c2ccncc2)c1N`, the inhibition worked out at 2.14%.
The same measure, in the same setting: to `O=C(Nc1n[nH]c2cc(-c3ccccc3)ccc12)C1CC1` belongs 8.54%.
In the case of `O=C(Nc1n[nH]c2nc(-c3ccc(O)cc3)c(Br)cc12)C1CC1`, the inhibition came out at 73%.
Still for that read-out and setting: to `C/C(Nc1ccc(S(N)(=O)=O)cc1)=C1/C(=O)Nc2ccccc21` belongs 48.1%; to `O=C1Nc2ccccc2/C1=C/Nc1ccc(-n2cncn2)cc1`, 22.2%; to `CCc1nccc2c1nc(-c1nonc1N)n2CC`, 3.62%.
Still for that read-out and setting: with `CCN(CC)Cc1ccc(Nc2nccc(-c3cnn4ncccc34)n2)cc1` the figure was 70.1%; with `Fc1ccc(-c2ncn(C3CCNCC3)c2-c2ccnc(Oc3ccc(F)c(F)c3)n2)cc1`, 6.4%.
On the same count and under the same terms, to `C[C@@H](Oc1cc(-n2cnc3ccc(OCC4CCN(C)CC4)cc32)sc1C(N)=O)c1ccccc1Cl` belongs 5.46%.
Take `COc1ccc2cc(-c3c(-c4ccncc4)nc(-c4ccc([S+](C)[O-])cc4C)n3C)ccc2c1` (stereo not drawn): the inhibition is 1.29%.
For `CN1CCN(CCCNc2nc3ccc(Oc4ccc(NC(=O)Nc5cc(C(F)(F)F)ccc5F)cc4)cc3[nH]2)CC1`, the inhibition was -2.03%.
Still for that read-out and setting: to `Nc1nccc(-c2c(-c3ccc(F)cc3)ncn2C2CCC(O)CC2)n1` (stereo not drawn) belongs 1.24%; to `c1ccc(Oc2ccc(Nc3ncc(-c4ccccc4)o3)cc2)cc1`, 3.16%.
Turning to `COc1ccc(-c2ccc3c(NC(=O)C4CC4)n[nH]c3n2)cc1`, the inhibition stood at 4.59%.
Same read-out and setting: with `O=C(Nc1n[nH]c2nc(-c3ccco3)ccc12)C1CC1` the figure was 3.89%; with `CCS(=O)(=O)c1ccc(OC)c(Nc2ncc(-c3ccccc3Cl)o2)c1`, 1.49%.
Same read-out and setting: with `CN(C)c1ccc2c(c1)/C(=C/Nc1ccc(S(N)(=O)=O)cc1)C(=O)N2` the figure was 54%; with `CN(C)CCCNc1nccc(-c2c(-c3ccc(F)cc3)nn3cc(C(F)(F)F)ccc23)n1`, 1.3%; with `CCC(=O)Nc1ccc(C)c(-c2ccc(C(=O)NCC3CC3)cc2)c1`, 4.47%.
As for `NS(=O)(=O)c1ccc(Nc2cc(-c3ccc(O)c(F)c3)n[nH]2)cc1`, the inhibition stood at 86.9%.
Still for that read-out and setting: with `COc1cc2ncn(-c3cc(OCCc4ccccc4)c(C(N)=O)s3)c2cc1OC` the figure was 5.22%; with `Cc1ccc(C(=O)NC(C)C)cc1-c1ccc(C(=O)NCC2CC2)cc1`, 0.52%.
Same read-out and setting: to `NCc1ccc(-n2c(-c3nonc3N)nc3cnccc32)cc1` belongs 31.4%.
The same measure, in the same setting: with `COc1cc(Nc2ncc3c(C)nc(-c4cccc(C(F)(F)F)c4)n3n2)cc(OC)c1OC` the figure was 28.8%.

A word on the inhibition: it is the drop in the measured response relative to a control, in per cent.
